Values joined by “and” are separate entries in the source; they are usually repeats but may differ in a detail not shown here. Equal values may be shown once. Out of some 300,000 compounds screened, about 37,000 (12%) were called active. The sample holds actives, similar compounds and a random draw of the others, so the mix is not that of the screen. Cut-off read from the data, not from the text of the source: active = max response mostly above about 13% (no sharp cut-off); inactive = mostly below about 14%.

The experiment in a line: Cycloheximide Counterscreen for Small Molecule Inhibitors of Shiga Toxin. Note: read at 38.3 µM for the half of the compounds with a filed dose; 0% is about no effect. The settings on record: cell reporter, cycloheximide protein synthesis inhibition counterscreen; stronger effect = higher value.
With `CCNC(=O)Nc1ccc(S(=O)(=O)Nc2cnc(C)nc2C)cc1`, the max response is -7.45% (inactive).

For the compound `CCN(CC)c1ccc(C(=O)N/N=C/c2ccc(N3CCOCC3)cc2)cc1`, the max response was -3.32% (inactive).

In the case of `CC(C)(C)c1cc(NC(=O)NN2CCOCC2)nn1-c1c(Cl)cc(Cl)cc1Cl`, the max response is 6.4% (inactive).

Take `CC(C)(C)C(=O)/C(C#N)=C/c1ccc(O)cc1`: the max response is 8.63% (inactive).

For the compound `O=C(NCCc1ccccn1)c1nc(Cn2cc([N+](=O)[O-])cn2)no1`, the max response was -3.93% (inactive).

For `CN(C)CCCSc1ccccc1NC(=O)/C=C/c1ccccc1`, the max response is 5.31% (inactive).

As for `N#Cc1c(N2CCCCC2)nc(N)c2c(N)nc(SCC(=O)O)cc12`, the max response is -0.559% (inactive).

For the compound `O=C1c2ccccc2C(=O)c2c1cccc2N1CCN(Cc2ccccc2)CC1`, the max response is 1.13% (inactive).

As to `O=C(Nc1ccc([N+](=O)[O-])cc1)C1(c2ccccc2)CCOCC1`, the max response was -3.32% (inactive).

For `COc1ccc(C(=O)N2CCCN(C)CC2)c(OC)c1`, the max response was -2.16% (inactive).

Turning to `O=C(Nc1ccccc1C(=O)Nc1ccncc1)c1ccc([N+](=O)[O-])cc1`, the max response was -2.91% (inactive).

With `COc1ccc(-c2csc(NC(=O)c3ccc(N4C(=O)CCC4=O)cc3)n2)cc1OC`, the max response was -1.22% (inactive).

Take `Cc1ccc(Cc2nc(-c3cccc(C)c3)no2)cc1`: the max response is 31.8% (active).

As to `Cc1cc(Nc2ccc(C(=O)N3CCCCC3)cc2)c2cccc(C)c2n1`, the max response was -1.19% (inactive).

As for `O=S(=O)(c1ccc(Br)cc1)c1nc(-c2ccccc2)oc1N1CCOCC1`, the max response was 4.42% (inactive).

In the case of `CCN(CC(=O)Nc1ccc2c(c1)OCO2)S(=O)(=O)c1ccccc1`, the max response was -0.651% (inactive).

On to `O=C(/C=C/c1ccc(Cl)c([N+](=O)[O-])c1)c1ccc(O)cc1`, for which the max response was 11.3% (inactive).

Take `COc1ccc(NC(=O)CSCc2ccc([N+](=O)[O-])cc2)cc1OC`: the max response was -3.9% (inactive).

In the case of `COc1ccc(-n2ncc3c(N4CCCc5ccccc54)ncnc32)cc1`, the max response is 44.9% (active).

As to `CC1(C)OC(=O)N2CCc3ccccc3C21C` (stereo not drawn), the max response is -1.95% (inactive).

On to `CC(C)(C)Nc1nc(-c2ccccn2)nc2ccccc12`, for which the max response is -2.46% (inactive).

As for `O=S(=O)(O)c1nc2ccccc2n1Cc1ccc(Cl)cc1Cl`, the max response is -2.23% (inactive).

In the case of `CC1=CCC2C(=O)N(c3cccc(C(=O)NC(C)c4ccccc4)c3)C(=O)C2C1` (stereo not drawn), the max response is -2.5% (inactive).

Regarding `CCCN1CCn2c3c(c4cc(Br)ccc42)CCCC31` (stereo not drawn), the max response was 25.3% (active).

Take `Cc1ccc(C)c(S(=O)(=O)N2CCCOC2CNC(=O)C(=O)NC2CCCCC2)c1` (stereo not drawn): the max response was 7.6% (inactive).

Take `CCCOc1ccc(N/C=C/C(=O)C(C)(C)C)cc1`: the max response is 33% (active).

With `Cc1cc(C)nc(SC2CCCCC2NS(=O)(=O)c2ccc(Cl)cc2)n1` (stereo not drawn), the max response is -1.57% (inactive).

With `Cc1cccc(NC(=O)COc2ccccc2C)n1`, the max response is 47.9% (active).

Regarding `O=C(N/N=C/c1ccccc1O)C1CCCC1`, the max response is 28% (active).

As for `Cc1cc(-c2nc(C)c(-c3nnc(SCC(=O)Nc4ccccc4)n3C)s2)no1`, the max response is -3.06% (inactive).

Take `O=C(c1ccc2c(c1)OCO2)N1CCNc2ccccc2C1`: the max response was 3.63% (inactive).

Consider `COC(=O)c1c(NC(=O)c2ccc(S(=O)(=O)N3CCOCC3)cc2)sc2c1CCN(C(C)C)C2`, for which the max response is -1.08% (inactive).

With `Cc1cc(=O)oc2cc(OCC(=O)N3CCN(c4ccc(F)cc4)CC3)c(Cl)cc12`, the max response was -1.36% (inactive).

For `O=C(CSc1nc2ccccc2[nH]1)Nc1nc(-c2ccccc2)c(-c2ccccc2)o1`, the max response was 0.677% (inactive).

Take `COc1ccc(-n2cnc3cc(NCc4ccco4)ccc32)cc1`: the max response is 20.3% (inactive).

In the case of `NC(=O)Nc1ccccc1C(=O)NCCc1ccccc1`, the max response was 63.4% (active).

Take `Cc1ccc(N2CC(C(=O)Nc3ccc(S(=O)(=O)N4CCCC4)cc3)CC2=O)cc1C` (stereo not drawn): the max response is -2.43% (inactive).

With `Cc1ccc(Cl)cc1N1CCN(C(=O)c2cccc3c(=O)c(C)c(-c4ccccc4)oc23)CC1`, the max response was 3.64% (inactive).

In the case of `CN(C)c1nc(N)nc(CSc2nnnn2-c2cccc3ccccc23)n1`, the max response is -1% (inactive).

Regarding `O=C(c1ccc(Cl)cc1)c1cnc(Nc2ccccc2)s1`, the max response was 8.33% (inactive).

As for `O=[N+]([O-])c1cc(C(F)(F)F)ccc1NN=C1CCCC1`, the max response was -3.4% (inactive).

As for `CC(C)(C)c1ccc(C(=O)CSc2ncn[nH]2)cc1`, the max response is 37.3% (active).

On to `CS(=O)(=O)N1CCN(C(=O)Cc2ccccc2)CC1`, for which the max response is -2.32% (inactive).

On to `CCN(CC)c1ccc(/C=N/NC(=O)CNC(=O)c2cccnc2)cc1`, for which the max response is -5.38% (inactive).

As for `CCCN1CCC(=O)N(C(CSc2ccc(C)cc2)Cc2ccccc2)CC1` (stereo not drawn), the max response is 7.93% (inactive).

`CCCCNC(=O)C1(O)c2ccccc2NC(=O)N1c1ccc(Cl)cc1` (stereo not drawn): the max response is 7.78% (inactive).

For `O=C(NCCOc1ccccc1F)Nc1ccc(Br)cc1`, the max response is 41.8% (active).

Consider `Cc1ccc(S(=O)(=O)N(C)CC(=O)NC2CCCC2)cc1`, for which the max response was -2.07% (inactive).

Regarding `Cc1ccc(O)c(NC(=O)COc2cc(C)ccc2C)c1`, the max response was 28.6% (active).

Turning to `O=C(NCC(c1cccs1)N1CCOCC1)c1cc(-c2ccccn2)nc2ccccc12` (stereo not drawn), the max response is -1.88% (inactive).

With `COc1cccc(C(=O)Nc2ccc(N3CCCC3)cc2)c1`, the max response is 30.8% (active).

Consider `O=C(Nc1cccc([N+](=O)[O-])c1)c1ccc2c(c1)OCO2`, for which the max response is 36.2% (active).

With `O=C(/C=C/c1cccs1)c1cc(Cl)ccc1OC(=O)N1CCOCC1`, the max response was 23.9% (active).

Turning to `CCN1C(=S)N[C@@H](c2cccc(C(F)(F)F)c2)C(C(=O)OC)=C1C`, the max response was -8.93% (inactive).

As for `COc1ccc(C(=O)/C=C/c2ccc(-c3ccccc3)cc2)cc1CSCC(=O)O`, the max response was 16.5% (inactive).

On to `CC(=O)c1ccc(OCC(O)CN2CCN(S(=O)(=O)c3cccc(Br)c3)CC2)cc1` (stereo not drawn), for which the max response is -0.615% (inactive).

Turning to `O=C(Nc1ccccc1N1CCOCC1)c1ccc(OCc2cscn2)cc1`, the max response was -3.59% (inactive).

Take `Cc1cc(C(=O)NCCc2ccc(Cl)cc2)c(C)o1`: the max response was 49.4% (active).

As to `CCCCCCNS(=O)(=O)c1ccccc1Br`, the max response is -2.52% (inactive) and 6.23% (inactive).

In the case of `CC1(C(=O)O)CCC(C(=O)Nc2ccc(Cl)c(Cl)c2)C1(C)C` (stereo not drawn), the max response was -1.72% (inactive).

For the compound `CNC(=O)N1c2ccccc2C=Cc2ccccc21`, the max response is -2.75% (inactive).

With `CC(C)OC(=O)C(C#N)c1nc2ccccc2nc1N1CCN(Cc2ccccc2)CC1` (stereo not drawn), the max response is -2.37% (inactive).

As to `COc1ccc(-n2c(=O)[nH]c3cc(C(=O)NCCc4ccc(OC)c(OC)c4)ccc3c2=O)c(OC)c1`, the max response was 0.206% (inactive).

Source of the values: PubChem BioAssay AID2314 (National Center for Advancing Translational Sciences (NCATS), 2010).
